Data reported in PubChem BioAssay AID492952 (Southern Research Specialized Biocontainment Screening …, 2010).
In all, about 2,300 compounds went through this assay and about 1,500 (65%) were called active. How the calls were made is not given here. The set was probably picked from earlier hits. The list shows a part of the results. Results with a measured potency or affinity are listed apart.

Assay: replicating M. tuberculosis growth inhibition, dose response, non-replicating M. tuberculosis project, H37Rv (AID 492952);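 further: Mycobacterium tuberculosis grown in culture; growth inhibition read after a week of incubation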
Details: series mostly up to 50 µM

| Structure (SMILES) | outcome |
| --- | --- |
| CC(C)(C)NCc1cc(Br)ccc1OCc1cccs1 | inactive |
| CCCCOC(=O)c1ccc(OC(=O)c2cccnc2)cc1 | inactive |
| CC(C)CN1C(=O)/C(=C(/C#N)C(=O)NC2CCCCC2)c2ccccc21 | inactive |
| COc1cccc2sc(Nc3nnc(-c4cccs4)o3)nc12 | inactive |
| CC1(c2nnc(-c3ccc(F)cc3)o2)CC(c2cccc(Cl)c2)=NO1 (configuration not stated) | inactive |
| CC(C)(C)c1ccc2c(c1)OC(C(=O)N/N=C\c1ccccn1)CO2 (configuration not stated) | inactive |
| CCCOC(=O)c1cc(-c2ccc(C=O)o2)ccc1Cl | inactive |
| O=C(NNC(=O)C12CC3CC(CC(C3)C1)C2)c1cnccn1 | inactive |
| O=C(COC(=O)CC12CC3CC(CC(C3)C1)C2)Nc1cccnc1Cl | inactive |
| O=C(NC(=S)Nn1cnc2c(cnn2-c2ccccc2)c1=O)c1ccccc1 | inactive |
| CCC(C)c1ccc(O)c(/C=N/O)c1 (configuration not stated) | inactive |
| O=C(CCC1CCCCC1)NCc1ccc(F)cc1 | inactive |
| CCOc1cccc2cc(C(=O)NCc3ccccc3)c(=N)oc12 | inactive |
| CSc1ccccc1C(=O)NCc1ccc(S(N)(=O)=O)cc1 | inactive |
| C/C(=N\NC(=O)c1ccc(CN2CCc3ccccc3C2)cc1)c1ccccc1O | inactive |
| O=C(Cc1ccc(F)cc1)Nc1ccc(Cl)cn1 | inactive |
| O=C(c1ccco1)N1CCN(c2ccc(F)cc2)CC1 | inactive |
| CC(=O)N1CCC(=NNC(=O)c2cccs2)CC1 | inactive |
| O=C(NCCC1CCCC1)c1cccs1 | inactive |
| O=C(COC(=O)CC1CCCC1)Nc1ccc(OC(F)F)cc1 | inactive |
| N/C(=N\OC(=O)CC1CCCCC1)c1ccncc1 | inactive |
| O=C(COC(=O)C1CCCCC1)Nc1ccccc1OC(F)F | inactive |
| Cc1ccc(CO/N=C/c2c(O)cc(C)oc2=O)cc1 | inactive |
| O=C(Nc1ccccc1F)c1ccc(Br)o1 | inactive |
| Cc1ccc(CCC(=O)Nc2ccccc2F)s1 | inactive |

| Structure (SMILES) | outcome |
| --- | --- |
| NC(=O)C1CCN(C2CC(=O)NC2=O)CC1 (configuration not stated) | inactive |
| COc1ccc(OCCSc2nnc(Cc3cccc4ccccc34)n2N)cc1 | inactive |
| N/C(=N\OC(=O)c1cccs1)c1ccccc1 | inactive |
| CC1(C)CC(=O)C(C2NCCc3ccccc32)=C(O)C1 (configuration not stated) | inactive |
| O=C(Nc1ccccc1F)c1ccc(CSc2ccccc2)o1 | inactive |
| CCCc1cc(C(=O)Nc2cccc(C(C)=O)c2)no1 | inactive |
| Cc1cc(C(=O)NNc2cc(Cl)ccc2Cl)no1 | inactive |
| O=C(CN1CCC(Cc2ccccc2)CC1)NC(=O)NC1CCCCC1 | inactive |
| CC(C)[C@H]1CN=C2N(C[C@H](C)NC(=O)CCC3CCCCC3)[C@H](Cc3ccc(O)cc3)CN21 | inactive |
| C[C@@H]1CN=C2N(CCNC(=O)CCC3CCCCC3)[C@H](Cc3ccc(O)cc3)CN21 | inactive |
| CCCC(=O)N1CCC(Cc2ccccc2)CC1 | inactive |
| COc1cc(C=O)ccc1OCCCCOc1ccccc1[N+](=O)[O-] | inactive |
| CCc1ccc(C2=C/C(=C/c3cccnc3)C(=O)O2)cc1 | inactive |
| C/C(=N\Nc1ccc(Cl)cc1)c1c(O)cc(C)oc1=O | inactive |
| CN(C)c1ccc(NC(=O)COC(=O)c2cc(Cl)ccc2[N+](=O)[O-])cc1 | inactive |
| O=C(Nc1cccc([N+](=O)[O-])c1)C1COc2ccccc2O1 (configuration not stated) | inactive |
| Cn1cccc1/C=N\NC(=O)C1COc2ccccc2O1 (configuration not stated) | inactive |
| O=C(Nc1cccc(Cl)c1)C1COc2ccccc2O1 (configuration not stated) | inactive |
| O=C(Nc1ccc(Cl)cn1)C1COc2ccccc2O1 (configuration not stated) | inactive |
| O=C(Nc1ccc([N+](=O)[O-])cc1)C1COc2ccccc2O1 (configuration not stated) | inactive |
| CC(C)NC(=O)C1COc2ccccc2O1 (configuration not stated) | inactive |
| COc1ccc2c([N+](=O)[O-])c(N3CCCC3)[nH]c2c1 | inactive |
| CN(C)S(=O)(=O)Oc1ccc(C(=O)Nc2cccc(C(F)(F)F)c2)cc1 | inactive |
| COC(=O)c1cccc(NC(=O)COc2cccc([N+](=O)[O-])c2)c1 | inactive |
| COc1ccc(NC(=O)COc2ccccc2)cc1Cl | inactive |

| Structure (SMILES) | outcome |
| --- | --- |
| C=C(C)C1Cc2cc3ccc(=O)oc3cc2O1 (configuration not stated) | inactive |
| COCCNC(=O)CC(=O)N/N=C/c1cccc(C(=O)OC)c1 | inactive |
| O=C(CCc1c[nH]c2ccccc12)Nc1ncccc1O | inactive |
| O=C(COC(=O)CCC(=O)c1ccc(F)cc1)Nc1ccccc1 | inactive |
| COc1cccc(NC(=O)COC(=O)Cc2ccc(Br)cc2)c1 | inactive |
| CC(=O)c1ccc(NC(=O)C(Cc2ccccc2)n2cccc2)cc1 (configuration not stated) | inactive |
| Cc1cc(C(=O)NNc2ccc(Cl)cc2)no1 | inactive |
| Cc1ccc(CSCCNC(=O)c2cccc([N+](=O)[O-])c2)cc1 | inactive |
| COc1ccc(NC(=O)c2cc([N+](=O)[O-])ccc2O)cc1 | inactive |
| COc1ccc([C@@]2(O)c3c(ccc(CC=C(C)C)c3O)NC(=O)[C@@H]2OC)cc1 | inactive |
| CN1/C(=C\C=N\NC(=O)c2cccnc2)C(C)(C)c2ccccc21 | inactive |
| C/C(CC(=O)Nc1ccc(C)c(Cl)c1)=N\NC(=O)c1ccco1 | inactive |
| CCc1cccc(OCCCn2ccnc2)c1 | inactive |
| O=Cc1ccc(OC2OCCOC2Oc2ccc(C=O)cc2)cc1 (configuration not stated) | inactive |
| CC1=NN(C(=O)c2cc(C)nn2C)C(O)(C(F)(F)F)C1 (configuration not stated) | inactive |
| CC1=NN(C(=O)c2ccc(Cn3nc(C)c(Br)c3C)cc2)C(O)(C(F)(F)F)C1 (configuration not stated) | inactive |
| O=C(c1ccccc1[N+](=O)[O-])N1N=C(c2ccccc2)CC1(O)C(F)(F)F (configuration not stated) | inactive |
| CC1=NN(C(=O)c2ccoc2C)C(O)(C(F)(F)F)C1 (configuration not stated) | inactive |
| Cc1cc(C)cc(NC(=O)COC(=O)CC2CCCC2)c1 | inactive |
| O=C(CC1CCCCC1)NCc1ccccc1 | inactive |
| Cc1cc(Cl)ccc1NNC(=O)c1cccs1 | inactive |
| CCN1CCN(Cc2cc(C(C)(C)C)c(O)c(C(C)(C)C)c2)CC1 | inactive |
| COc1cc(CNCCNC(=O)c2nonc2N)ccc1OCc1ccc(Cl)cc1 | inactive |
| O=C(NNc1ccc([N+](=O)[O-])cc1)C1CC1c1ccccc1 (configuration not stated) | inactive |
| Cc1cccc(OCC(O)Cn2c(=N)n(Cc3ccccc3)c3ccccc32)c1 (configuration not stated) | inactive |

| Structure (SMILES) | outcome |
| --- | --- |
| CCOc1ccc(Cn2c(=O)oc3ccccc32)cc1 | inactive |
| Cc1ccc(C(=O)N2N=C(CC(C)C)CC2(O)C(F)(F)F)o1 (configuration not stated) | inactive |
| CCSc1nsc(NC(=O)Nc2ccc(F)cc2F)n1 | inactive |
| O=C(C/C=N\OCc1ccc([N+](=O)[O-])cc1)Nc1ccc(Br)cc1 | inactive |
| C=CCc1ccc2oc(C(=O)OCC)cc(=O)c2c1O | inactive |
| CCC1(O)CC(c2ccccc2)=NN1C(=O)c1ccccc1F (configuration not stated) | inactive |
| COc1ccc(/C=N/NC(=O)C(=O)NCc2cccnc2)cc1OC | inactive |
| O=Cc1ccnc(-c2ccc(OC(=O)c3ccco3)cc2)n1 | inactive |
| COc1cc(/C=N/Nc2ccc(Cl)c(C(=O)O)c2)ccc1OC(=O)c1cccs1 | inactive |
| Cc1ccc(S(=O)(=O)NCC(=O)OCCOc2cccc(Cl)c2)cc1 | inactive |
| Cn1c(SCCOc2cccc(Cl)c2)nnc1-c1ccncc1 | inactive |
| CN(CCS(=O)(=O)c1ccc(Cl)cc1)Cc1cccnc1 | inactive |
| Cc1ccc(NC(=O)CCSc2nnc(-c3ccco3)o2)cc1 | inactive |
| CCCn1nnnc1NCc1ccc(CC)cc1 | inactive |
| CCCn1nnnc1NC(=O)COc1ccc(Br)cc1 | inactive |
| CCCn1nnnc1NCc1ccc(C(C)C)cc1 | inactive |
| Cc1ccc(-c2nnc(NC3CCCC3)s2)cc1 | inactive |
| Oc1c(Br)cc(Br)cc1/C=N/c1nccs1 | inactive |
| Cc1cccc(NCc2nnc(-c3ccccc3)o2)c1C | inactive |
| O=C(NCc1ccc(F)cc1)c1ccc(Br)o1 | inactive |
| Cc1cccc(NC(=O)c2n[nH]c([N+](=O)[O-])c2Br)c1C | inactive |
| C=C[C@]1(C)C=C2CCC3[C@](C)(CCC[C@@]3(C)C(=O)O)C2CC1 (some centres not stated) | inactive |
| O=C(Nc1ccccc1N1CCN(C(=O)c2ccc(Cl)cc2)CC1)c1ccc([N+](=O)[O-])o1 | inactive |
| CCn1nnc(NC(=O)c2ccc([N+](=O)[O-])o2)n1 | inactive |
| O=C(c1ccc(Br)o1)N1CCC(Cc2ccccc2)CC1 | inactive |

| Structure (SMILES) | outcome |
| --- | --- |
| CC1CCN(C(=O)C2COc3ccccc3O2)CC1 (configuration not stated) | inactive |
| O=C1NC2(CCC3(CC2)OCCO3)NN1c1ccc(Cl)cc1 | inactive |
| Cc1c(NC(=O)c2coc(=O)c(Br)c2)c(=O)n(-c2ccccc2)n1C | inactive |
| O=C(NC1=NCCS1)c1ccc(-c2ccc(Cl)cc2)o1 | inactive |
| NC(=O)c1ccc(-c2ccc(Br)cc2)o1 | inactive |
| O=C(COC(=O)Cc1ccc(Br)cc1)Nc1ccc(N2CCOCC2)cc1 | inactive |
| COc1ccc(C(=O)COC(=O)CCC(=O)c2cccs2)cc1 | inactive |
| COc1ccc(N=N/C(=C\O)C(=O)c2cccs2)cc1 | inactive |
| CC(CCc1ccccc1)NC(=O)COC(=O)c1cccs1 (configuration not stated) | inactive |
| CC(C)(NO)/C(=N\O)c1ccccc1 | inactive |
| CCc1cc(C(c2ccncc2)N2CCN(C)CC2)c(NC(=O)c2ccccc2)s1 (configuration not stated) | inactive |
| CCC1CCc2sc(C(=O)NCC3CCCO3)cc2C1 (configuration not stated) | inactive |
| CC(C)(C)c1ccc(C(=O)N2CCCC2)s1 | inactive |
| COc1ccccc1N1CCN(C(=O)CCn2c(=O)[nH]c3ccsc3c2=O)CC1 | inactive |
| CC(=O)Oc1ccc(N(C(C)=O)S(=O)(=O)c2cccs2)c2ccccc12 | inactive |
| COc1cccc(OCC(=O)NNC(=O)c2cccs2)c1 | inactive |
| COc1ccc(-c2nc(C=O)cs2)cc1 | inactive |
| COc1ccc(-c2cc(O)cc(O)c2)cc1 | inactive |
| CCc1ccc(C(C)NC(=O)C2CCCO2)cc1 (configuration not stated) | inactive |
| NC(N)=N/N=C/c1cccc([N+](=O)[O-])c1O | inactive |
| Cc1ccc2cc(/C=N/NC(=O)[C@H](C)NC(=O)OC(C)(C)C)c(Cl)nc2c1 | inactive |
| CCOc1ccc(NC(=O)CCc2ccc(C)o2)cc1 | inactive |
